GRIN3A LBD mod: binders of NR3A ligand-binding domain, primary screen, biophysical, differential scanning fluorimetry, uHTS. NR3A LBD differential scanning fluorimetry, Tm shift; 0% = protein alone, 100% = glycine-bound protein. Glutamate receptor ionotropic, NMDA 3A (GRIN3A) ligand-binding domain. AID 1259313, 2017. Tm shift relative to glycine control, % at 25 µM. 340,000 compounds, 2.5% hits;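 active = melting temperature shift of at least 10% of the positive control shift, at one fixed dose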
KLK7 zymogen act: proKLK7 zymogen activators, primary screen, biochemical, fluorescence intensity; Kallikrein-7 (Homo sapiens), P49862; purified proKLK7, EDANS-DABCYL substrate fluorescence; 100% is mature enzyme control, 0% vehicle; activation, % at 7 µM; 370,000 compounds, 0.9% hits; AID 652039, 2013;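 active = activation above the mean of all tested compounds plus 3 SD, computed per campaign excluding outliers beyond control limits, cut at about 13% in these data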
AHR act: AHR activators, primary screen, cell-based, luminescence, luciferase reporter, human; Aryl hydrocarbon receptor (Homo sapiens), P35869; AHR-responsive luciferase reporter cells; activation, % at 5 µM; 320,000 compounds, 2.5% hits; in the data active = activation above about 47%;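 also: 0% = vehicle wells and 100% = reference agonist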
Target sequence (P35869 whole entry, looked up): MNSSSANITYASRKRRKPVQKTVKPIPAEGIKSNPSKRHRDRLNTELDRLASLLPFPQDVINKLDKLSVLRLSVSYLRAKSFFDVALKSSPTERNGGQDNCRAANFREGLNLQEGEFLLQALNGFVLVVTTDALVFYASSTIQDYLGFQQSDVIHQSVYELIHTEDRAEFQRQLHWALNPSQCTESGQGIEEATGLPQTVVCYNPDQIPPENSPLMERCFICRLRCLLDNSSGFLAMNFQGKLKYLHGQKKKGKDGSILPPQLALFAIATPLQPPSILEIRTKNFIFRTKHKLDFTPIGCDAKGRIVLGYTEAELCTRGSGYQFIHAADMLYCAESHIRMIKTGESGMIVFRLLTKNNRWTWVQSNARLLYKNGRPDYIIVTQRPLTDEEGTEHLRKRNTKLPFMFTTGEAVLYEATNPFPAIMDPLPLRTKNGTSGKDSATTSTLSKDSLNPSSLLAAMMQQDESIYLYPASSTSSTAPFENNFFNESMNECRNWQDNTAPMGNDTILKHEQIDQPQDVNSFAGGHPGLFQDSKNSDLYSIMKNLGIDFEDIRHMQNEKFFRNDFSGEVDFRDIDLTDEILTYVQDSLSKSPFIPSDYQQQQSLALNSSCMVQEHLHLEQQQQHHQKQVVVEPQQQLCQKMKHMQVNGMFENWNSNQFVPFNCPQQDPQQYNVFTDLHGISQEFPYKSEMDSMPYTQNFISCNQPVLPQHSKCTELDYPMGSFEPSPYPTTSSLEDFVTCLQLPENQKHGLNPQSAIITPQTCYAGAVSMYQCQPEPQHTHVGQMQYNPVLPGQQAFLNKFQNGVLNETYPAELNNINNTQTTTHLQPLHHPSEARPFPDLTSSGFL
ADAM17 inh: ADAM17 inhibitors, primary screen, biochemical, QFRET | Disintegrin and metalloproteinase domain-containing protein 17 (Homo sapiens), P78536 | 370,000 compounds, 0.83% hits | inhibition, % at 6.95 µM | AID 720648, 2013 | recombinant ADAM17, EDANS/DABCYL FRET peptide cleavage;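 active = inhibition above the mean of compounds lying between control limits plus 3 SD, set per campaign, cut at about 8.5% in these data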;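 also: 0% = DMSO-only wells as the low control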
rCAG binder: binders of r(CAG) RNA repeats, primary screen, biochemical, fluorescence | r(CAG) RNA repeat, TO-PRO-1 dye displacement fluorescence | inhibition, % at 3 µM | 370,000 compounds, 1.3% hits | AID 651821, 2012;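 active = inhibition above the plate cutoff, the mean of all test compounds on that plate plus 3 SD, cut at about 35% in these data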;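 also: 0% = DMSO alone and 100% = 100 µM mitoxantrone as full dye displacement; higher means more dye released from RNA so lower well fluorescence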
ADAM10 inh: human ADAM10 inhibitors, primary screen, biochemical, QFRET, HTS; recombinant ADAM10, EDANS/DABCYL FRET peptide cleavage, 3 h; inhibition, % at 7 µM; 370,000 compounds, 0.62% hits; AID 720582, 2013;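 active = inhibition above a per-campaign cutoff equal to the mean of compounds falling between control-based bounds plus 3 SD, cut at about 20% in these data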;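 also: 0% = DMSO wells while the 100% control is not disclosed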
* = called active by the depositor; i = inactive; · = no result shown. An excerpt weighted towards active compounds, which were near 7% of everything screened.

SMILES	GRIN3A LBD mod	KLK7 zymogen act	AHR act	ADAM17 inh	rCAG binder	ADAM10 inh
CCCCN(CC)C(=O)c1cc2cc3ccc(Cl)cc3nc2o1	19*	-4	5	-2	-1	-13
Nc1cc(-c2ccc(Cl)cc2)nn1S(=O)(=O)c1cccc2nsnc12	19*	-1	28	6	8	1
Cc1c(Cl)cccc1NC(=O)Nc1ccccc1C(N)=O	-1	2	5	-24	-5	-102
Clc1ccc(N=c2ssnc2Cl)cc1	14*	0	59*	-6	-2	-8
O=C(Nc1ccc2nc(-c3ccco3)c(-c3ccco3)nc2c1)N1CCN(c2ccccn2)CC1	-5	-1	8	-5	44*	-12
Cc1ccc(C)c(N=Nc2nc3ccccc3n2C)c1	-3	0	62*	1	-1	3
COc1ccc2oc(C(=O)NC3CCCCC3)c(C)c2c1	1	-2	19	-28	0	-68
CCCn1c(SCC(=O)Nc2cc(Cl)ccc2OC)nc(O)cc1=O	0	-1	6	-1	34	2
O=C(c1ccc2c(c1)OCO2)C1CCCN(Cc2cccn2-c2cccnc2)C1 (configuration not stated)	-1	1	49*	-6	-7	-5
c1ccc2c(c1)N=C(N1CCN(Cc3ccc4c(c3)OCO4)CC1)c1ccccc1S2	·	0	·	0	5	-3
CC(=O)N/C(=N/c1nc(C)cc(C)n1)Nc1cc(C)cc(C)c1	1	0	58*	2	1	4
Cc1cc(C(=O)NN=Cc2ccc(-c3ccc(F)cc3)o2)c(C)o1	16*	-1	-3	-20	6	-79
Cc1ccccc1N1CCN(C(=O)COc2cc(=O)n(C)c3ccccc23)CC1	·	0	·	2	-1	3
CCCCN1C(=O)N2Cc3ccc(C)cc3C2CS1(=O)=O (configuration not stated)	·	0	·	0	3	-2
Cc1ccc(NC(=O)C2CCCN(c3ncccn3)C2)cc1F (configuration not stated)	2	0	17	-5	-1	-12
CCCOc1ccc(/C=C/C(=O)NCc2ccccc2)cc1	12*	0	5	1	-5	-1
CC(=O)C1=C(C)N(Cc2ccc(F)cc2)C(=S)NC1c1ccccc1 (configuration not stated)	·	0	·	-2	2	0
O=C(CCCN1C(=O)C2CC=CCC2C1=O)Nc1cccc(F)c1 (configuration not stated)	11*	0	1	2	-2	4
Cc1ccc(O)c(NC(=O)c2ccc3c(c2)C(=O)N(CC(C)C)C3=O)c1	0	0	73*	-4	4	-1
O=C(N/N=C/c1sc2ccccc2c1O)c1cccc2ccccc12	2	-1	20	2	13	-5
O=S(=O)(NCc1ccc(F)cc1)c1ccc(-n2cnnn2)cc1	2	0	-1	2	2	2
Cc1c(CCO)c(=O)[nH]n1C(=O)c1ccc(F)cc1	2	0	0	0	-2	-1
COc1ccc([N+](=O)[O-])cc1NC1CCCCC1	15*	0	2	-3	-2	2
Cc1nn(-c2ccc(Cl)cc2)c(N)c1C(O)(CSc1nccn1C)C(F)(F)F (configuration not stated)	-4	0	48*	-5	4	9
Cc1cccc(NC2SC(=O)NC2=O)c1 (configuration not stated)	1	0	3	-2	1	3
SMILES	GRIN3A LBD mod	KLK7 zymogen act	AHR act	ADAM17 inh	rCAG binder	ADAM10 inh
COc1ccc(Nc2ncnc3ccc(C)cc23)cc1	1	1	55*	-4	-5	0
COc1ccccc1-c1cc2ccccc2[nH]1	-14	-6	64*	-92	4	-386
COCCCNC(=O)[C@@H](Cc1ccccc1)NC(=O)[C@H]1O[C@@H](n2ccc(=O)[nH]c2=O)[C@H](O)[C@@H]1O	·	0	·	-3	2	-3
CCn1c2ccccc2c2cc(NC(=O)Cc3ccc(S(=O)(=O)N4CCOCC4)s3)ccc21	-22	1	51*	7	22	12
CCOC(=O)C1(Cc2ccccc2C#N)CCCCC1=O (configuration not stated)	-1	-1	·	-4	-3	-17
COC(=O)[C@H]1C[C@@]2(C)c3ccccc3N(C(=O)OC(C)(C)C)[C@H]2N1C(=O)OC(C)(C)C	·	0	·	1	-2	6
c1ccc(-c2cc3c(ccc4nonc43)nn2)cc1	-4	0	48*	-4	-1	-2
CC(C)NC(=O)c1cc(C2CCCCN2S(=O)(=O)c2ccc(C#N)cc2)on1 (configuration not stated)	·	0	·	-6	1	-8
OC(COc1ccc2ccccc2c1Br)Cn1cnc(-c2ccccc2)c1 (configuration not stated)	14*	0	7	6	1	16
Cc1snc(S(=O)(=O)/C(C#N)=N/Nc2cccc(C(F)(F)F)c2)c1C#N	24*	·	98*	·	·	·
CCc1nnc(NC(=O)c2ccc(S(=O)(=O)N(CC)CC)cc2)s1	0	0	-1	-5	1	-4
O=C(CCCN1C(=O)/C(=C\c2ccccc2)SC1=S)Nc1cccc(C(=O)O)c1	-2	-1	0	0	66*	6
Cc1ccccc1NC(=O)O[C@H]1CC[C@@]23CCCN2C(=O)CCC[C@H]3[C@H]1C	·	·	·	-7	·	-6
Cc1nc2ccc(S(=O)(=O)NCC(=O)NCc3ccccc3Cl)cc2s1	·	0	·	2	2	1
Cc1ccc(/C=N/NC(=O)c2ccoc2C)s1	-4	0	56*	5	1	3
Cc1cccc(OCc2nnc(SCC(=O)Nc3cccc(C(=O)N4CCOCC4)c3)n2C)c1	-1	0	-3	-7	0	3
Cc1ccc2nc3c(cc(C(=O)NCc4ccco4)c(=N)n3C3CCCC3)c(=O)n2c1	·	9	2	i	8	i
O=C(Nc1ccc2c(c1)CCC2)c1ccccc1	14*	0	6	-2	-4	-8
O=C(CSc1n[nH]c(-c2ccco2)n1)Nc1ccc(Br)cc1	14*	0	-1	-2	10	15
CSc1ncccc1C(=O)OCC(=O)c1ccc(S(=O)(=O)N2CCCCC2)cc1	-1	0	2	3	14	14
